Experiments:
Assay in all cases: yeast three-hybrid, YBZ-1, SC-Leu-His + 0.5 mM 3-AT, 4 days
Settings in all cases: tags: N-Gal4 AD-HA kept; label: inside an RPR1-promoter hybrid RNA with tandem MS2 sites; ssRNA
[1] = target: PUM1 PUF domain R7-LFD (Homo sapiens, UniProt Q14671 828-1176, S1079L;N1080F;E1083D)
Summary of the method: (§1)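 A centromeric plasmid in strain YBZ-1 co-expressed Pumilio-1 PUF domain libraries, randomized at the three base-contacting residues of each repeat, with matching RNA elements; the strain carries a LexA–MS2 coat fusion and a HIS3 reporter. After four days on SC-Leu (input) or SC-Leu-His + 0.5 mM 3-AT (selection), the repeat regions were PCR-amplified and Illumina-sequenced. The interaction score is the log change in variant frequency from input to selection, using log2 and a pseudocount of 1 where absent.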

[2] = target: PUM1 PUF domain R5-WGF (Homo sapiens, UniProt Q14671 828-1176, C1007W;R1008G;Q1011F)
Summary of the method: as §1

[3] = target: T1, PUM1 PUF domain R6-WWA (Homo sapiens, UniProt Q14671 828-1176, N1043W;Y1044W;Q1047A)
T1 sequence: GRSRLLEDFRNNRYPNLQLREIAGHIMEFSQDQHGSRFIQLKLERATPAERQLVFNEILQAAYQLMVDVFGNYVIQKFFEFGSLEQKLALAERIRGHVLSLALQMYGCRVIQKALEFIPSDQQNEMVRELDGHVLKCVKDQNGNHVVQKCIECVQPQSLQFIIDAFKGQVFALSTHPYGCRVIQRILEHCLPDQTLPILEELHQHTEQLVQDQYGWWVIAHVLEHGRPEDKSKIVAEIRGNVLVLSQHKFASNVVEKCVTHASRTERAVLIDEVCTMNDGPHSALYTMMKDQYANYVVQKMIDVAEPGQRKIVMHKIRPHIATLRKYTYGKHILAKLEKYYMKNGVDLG
Summary of the method: as §1

[4] = target: PUM1 PUF domain R5-DWM (Homo sapiens, UniProt Q14671 828-1176, C1007D;R1008W;Q1011M)
Summary of the method: as §1

[5] = target: PUM1 PUF domain R8-RWH (Homo sapiens, UniProt Q14671 828-1176, N1122R;Y1123W;Q1126H)
Summary of the method: as §1

[6] = target: PUM1 PUF domain R3-VYY (Homo sapiens, UniProt Q14671 828-1176, C935V;R936Y;Q939Y)
Summary of the method: as §1

[7] = target: PUM1 PUF domain R3-QPG (Homo sapiens, UniProt Q14671 828-1176, C935Q;R936P;Q939G)
Summary of the method: as §1

[8] = target: PUM1 PUF domain R4-DHN (Homo sapiens, UniProt Q14671 828-1176, N971D;Q975N)
Summary of the method: as §1

[9] = target: PUM1 PUF domain R4-WGD (Homo sapiens, UniProt Q14671 828-1176, N971W;H972G;Q975D)
Summary of the method: as §1

[10] = target: PUM1 PUF domain R5-QCR (Homo sapiens, UniProt Q14671 828-1176, C1007Q;R1008C;Q1011R)
Summary of the method: as §1

In the case of “GGCUAGAACUAGUGGAUCCCCCGGCGCCCGGCGGCUCGAGCCCGGGUAAGUUUAAAUAGUCUGCAUGCCGCCGGGCGCCAUGCCUGCAGGUCGACUCUAGAAAACAUG”, the binding signal [1] is reported as 2.92 log2 enrichment (interaction score).

For “GGCUAGAACUAGUGGAUCCCCCGGCGCCCGGCGGCUCGAGCCCGGGUAAGUGUGAAUAGUCUGCAUGCCGCCGGGCGCCAUGCCUGCAGGUCGACUCUAGAAAACAUG”, the binding signal [2] was 4.79 log2 enrichment (interaction score).

With “GGCUAGAACUAGUGGAUCCCCCGGCGCCCGGCGGCUCGAGCCCGGGUAAGUGUAAAUAGUCUGCAUGCCGCCGGGCGCCAUGCCUGCAGGUCGACUCUAGAAAACAUG” the binding signal [3] was 4.79 log2 enrichment (interaction score), the binding signal [4] was 2.57 log2 enrichment (interaction score) and the binding signal [5] was 4.7 log2 enrichment (interaction score).

In the case of “GGCUAGAACUAGUGGAUCCCCCGGCGCCCGGCGGCUCGAGCCCGGGUAAGUGAAAAUAGUCUGCAUGCCGCCGGGCGCCAUGCCUGCAGGUCGACUCUAGAAAACAUG”, the binding signal [3] is reported as 2.47 log2 enrichment (interaction score).

For “GGCUAGAACUAGUGGAUCCCCCGGCGCCCGGCGGCUCGAGCCCGGGUAAGUGUAAUUAGUCUGCAUGCCGCCGGGCGCCAUGCCUGCAGGUCGACUCUAGAAAACAUG”, the binding signal [6] was 5.47 log2 enrichment (interaction score) and the binding signal [7] was 3.7 log2 enrichment (interaction score).

“GGCUAGAACUAGUGGAUCCCCCGGCGCCCGGCGGCUCGAGCCCGGGUAAGUGUAUAUAGUCUGCAUGCCGCCGGGCGCCAUGCCUGCAGGUCGACUCUAGAAAACAUG” was tested, and the binding signal [8] was 4.74 log2 enrichment (interaction score) and the binding signal [9] was 4.21 log2 enrichment (interaction score).

“GGCUAGAACUAGUGGAUCCCCCGGCGCCCGGCGGCUCGAGCCCGGGUAAGUGUACAUAGUCUGCAUGCCGCCGGGCGCCAUGCCUGCAGGUCGACUCUAGAAAACAUG” was tested, and the binding signal [8] was 2.6 log2 enrichment (interaction score).

In the case of “GGCUAGAACUAGUGGAUCCCCCGGCGCCCGGCGGCUCGAGCCCGGGUAAGUGUCAAUAGUCUGCAUGCCGCCGGGCGCCAUGCCUGCAGGUCGACUCUAGAAAACAUG”, the binding signal [10] is reported as 4.97 log2 enrichment (interaction score).

In the case of “GGCUAGAACUAGUGGAUCCCCCGGCGCCCGGCGGCUCGAGCCCGGGUAAGUGUUAAUAGUCUGCAUGCCGCCGGGCGCCAUGCCUGCAGGUCGACUCUAGAAAACAUG”, the binding signal [10] is reported as 3.91 log2 enrichment (interaction score).

For “GGCUAGAACUAGUGGAUCCCCCGGCGCCCGGCGGCUCGAGCCCGGGUAAGCGUAAAUAGUCUGCAUGCCGCCGGGCGCCAUGCCUGCAGGUCGACUCUAGAAAACAUG”, the binding signal [5] was 5.97 log2 enrichment (interaction score).
